# Mac1 fbg enh = CD11b/CD18-fibrinogen binding enhancement; activation, % at 10 µM; K562 CD11b/CD18 adhesion to fibrinogen, ATPlite luminescence; actives 0.07% (n = 93,000); P05107+P11215; AID 1499;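 active = 10 µM primary screen giving 50% or more activity, confirmed by 40% or more on retest at that dose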
# CYP2C19 act = activators of human cytochrome P450 2C19. P33261. 96,000 tested, under 10 active. recombinant CYP2C19, luciferin-H EGE luminescence; stronger effect = higher value; 0 = fully inhibited enzyme, 1 = untreated enzyme. activation factor at 5 µM;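 active = activation factor of at least 2 at 5 µM in the primary screen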
# Target sequence (P33261 whole entry, looked up): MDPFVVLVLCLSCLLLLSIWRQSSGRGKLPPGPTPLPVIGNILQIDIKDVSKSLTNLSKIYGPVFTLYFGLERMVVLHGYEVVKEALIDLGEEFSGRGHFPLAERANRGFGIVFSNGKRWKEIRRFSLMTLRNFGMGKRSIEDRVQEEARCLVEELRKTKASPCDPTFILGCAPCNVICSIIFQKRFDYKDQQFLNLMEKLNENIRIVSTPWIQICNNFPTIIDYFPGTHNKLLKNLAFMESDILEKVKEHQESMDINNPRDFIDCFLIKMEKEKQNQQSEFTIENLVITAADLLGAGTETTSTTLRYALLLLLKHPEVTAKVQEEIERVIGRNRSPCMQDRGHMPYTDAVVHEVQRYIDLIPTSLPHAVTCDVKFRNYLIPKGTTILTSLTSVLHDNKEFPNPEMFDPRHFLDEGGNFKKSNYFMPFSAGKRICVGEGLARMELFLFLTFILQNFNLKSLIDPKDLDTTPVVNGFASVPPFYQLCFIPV
# CYP2C9 inh = human CYP2C9 inhibition | P11712 | CYP2C9 Supersomes, luciferin-H conversion, luminescence | inhibition, % at 5 µM | actives 20% (n = 96,000) | AID 777;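 active = blocking of liver enzyme CYP2C9 beyond about 50% at 5 µM, limit read from the data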
# Mac1 fbg inh = CD11b/CD18-fibrinogen binding inhibition; P05107+P11215; K562 CD11b/CD18 adhesion to fibrinogen, ATPlite luminescence; Mn2+ added to activate the integrin; inhibition, % at 10 µM; actives 0.54% (n = 93,000);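 active = primary inhibition of 50% or more at 10 µM, then 40% or more on retest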
# CYP2C9 activ = CYP2C9 (human) activation | P11712 | recombinant CYP2C9, luciferin-H conversion, luminescence; stronger effect = higher value; factor 1 = untreated enzyme, 0 = blocked | activation factor at 5 µM | actives 1.4% (n = 96,000) | AID 1024;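 active = activation factor of 2 or more for CYP2C9 at a 5 µM dose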
# CYP2C19 inh = inhibitors of human CYP2C19; P33261; CYP2C19 Supersomes, luciferin-H EGE luminescence, 30 min; inhibition, % at 5 µM; actives 21% (n = 96,000);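 active = CYP2C19 inhibition above a set limit at 5 µM in the primary screen, cut at about 50% in these data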
# Numbers stand for hits; – = inactive; · = no result given. Shown are actives, neighbours in structure and some others; about 28% of the full set was active somewhere.
SMILES,Mac1 fbg enh,CYP2C19 act,CYP2C9 inh,Mac1 fbg inh,CYP2C9 activ,CYP2C19 inh
O=S(=O)(Nc1ccc(Cc2ccncc2)cc1)N1CCCC1,–,–,97,–,–,100
COc1ccc(C)cc1S(=O)(=O)Nc1ccccc1C,–,–,62.5,–,–,85.3
CCOC(=O)C1CCCCN1Cc1ccc(C(F)(F)F)cc1 (stereo not drawn),–,–,62.2,–,–,97.0
Cn1c(=O)c2c(nc(Oc3ccc(-c4ccccc4)cc3)n2C)n(C)c1=O,–,–,–,–,–,–
COc1cc(C2C(C(C)=O)=C(O)C(=O)N2CCc2ccc(OC)c(OC)c2)ccc1O (stereo not drawn),–,–,–,–,–,–
O=S(=O)(c1ccc(Br)s1)N1CCC(Cc2ccccc2)CC1,–,–,55.6,–,–,–
N#CC1=C(SCC(=O)Nc2cccc3cccnc23)NC(=O)C(C#N)C12CCCCC2 (stereo not drawn),–,–,91,–,–,78
O=C(c1ccco1)N1CCN(S(=O)(=O)c2cccc(C(F)(F)F)c2)CC1,–,–,71,–,–,83
O=C(CCS(=O)(=O)c1ccc(Br)s1)NC1CCCC1,–,–,–,–,–,–
Cn1c(-c2ccc(C=O)s2)nc2c3ccccc3c3ccccc3c21,–,–,–,–,–,–
CC1(C)Cc2nc3nc(SCC(=O)NCCc4ccccc4)n(-c4ccccc4)c(=O)c3cc2CO1,·,–,–,·,–,–
COc1ccc(C(=O)N2CCN=C2c2ccccc2)cc1OC,–,–,–,–,–,–
CCCC(=O)Nc1nnc(-c2ccco2)s1,–,–,–,–,–,–
CCOC(=O)C1CCN(C(=O)Cc2cccs2)CC1,–,–,–,–,–,58.8
CC(Oc1ccc(NC(=O)c2ccco2)cc1)C(=O)N1c2ccccc2CC1C (stereo not drawn),–,–,50.6,–,–,–
COCCNc1nnc(SC(C)C(=O)Nc2ccc(-c3nc4ccc(C)cc4s3)cc2)s1 (stereo not drawn),–,·,·,–,·,·
O=C(CCS(=O)(=O)c1ccc(Br)s1)NCc1ccccc1,–,–,–,–,–,60.0
COc1cccc(C(=O)Nc2ccccc2C(=O)N2CCCC2)c1,–,–,–,–,–,54
Cc1ccc(-c2nn(C)c(=O)c3ccccc23)cc1CNC(=O)/C=C/c1ccccc1,–,–,–,–,–,–
COc1ccc(CCNC(=O)C2CCN(S(=O)(=O)c3cccc4nsnc34)CC2)cc1OC,·,–,–,·,–,–
COc1cccc(-c2nnc3sc(-c4ccccc4)nn23)c1,–,–,–,–,–,–
O=C(NCc1ccco1)C1CN(S(=O)(=O)c2ccccc2)CCN1S(=O)(=O)c1ccccc1 (stereo not drawn),–,–,50,–,–,56
CCC(C(=O)Nc1nnc(-c2ccco2)s1)c1ccccc1 (stereo not drawn),–,–,55,–,–,–
O=C(c1ccc(Cn2cc(Br)cn2)o1)N1N=C(C(F)F)CC1(O)C(F)F (stereo not drawn),–,–,93.4,–,–,73.6
O=c1c([N+](=O)[O-])c(N2CCCCC2)c2ccccc2n1-c1ccccc1,–,–,–,–,–,–
SMILES,Mac1 fbg enh,CYP2C19 act,CYP2C9 inh,Mac1 fbg inh,CYP2C9 activ,CYP2C19 inh
CCOC(=O)/C=C1\SCC(=O)N1CC(=O)NC1CCCCC1,–,–,–,–,–,67
COc1cc(NS(=O)(=O)c2ccc(C)cc2C)cc(OC)c1OC,–,–,67.0,–,–,–
COc1ccc(S(=O)(=O)N(C)c2c(C)n(C)n(-c3ccccc3)c2=O)cc1OC,–,–,–,–,–,71
CCc1ccc(CCC(=O)Nc2nccs2)o1,–,–,–,–,–,58
Cc1cccc(N(C(=O)CCC(=O)Nc2cc(C)on2)C(C(=O)NC2CCCC2)c2ccncc2)c1 (stereo not drawn),–,–,84,–,–,81
COc1ccc(CCNC(=O)c2ccc(CNS(=O)(=O)c3cccc(Cl)c3)cc2)cc1OC,–,·,·,–,·,·
CN(C)/C=C(\C#N)C(=O)c1cccc(Oc2ccc(Br)cc2)c1,–,–,–,–,–,92.0
O=C(OCCCC(=O)N1CCOCC1)c1ccccc1,–,–,–,–,–,–
COc1ccc(S(=O)(=O)NCCCCCC(=O)NCCCN2CCOCC2)cc1,–,–,–,–,–,–
Cc1nnc(SCC(=O)NCc2ccco2)n1-c1ccccc1,–,–,–,–,–,–
CCOc1[nH]n(-c2ccc(Cl)cc2)c(=O)c1C=Nc1ccc(C)cc1,–,–,–,–,–,–
Cc1ccc(C)c(S(=O)(=O)NCc2ccc(C(=O)N3CCCCC3C)cc2)c1 (stereo not drawn),–,–,–,–,–,57.1
COC(=O)CCN(C(=O)c1ccc2c(c1)OCO2)c1ccccn1,–,–,–,–,–,94
CCCCOC(=O)C(C#N)c1nc2ccccc2nc1N1CCOCC1 (stereo not drawn),–,–,–,–,–,52
O=S(=O)(Nc1nccs1)c1cc(Cl)ccc1Cl,–,–,–,–,–,–
Cc1nc2ccc(C(C(F)(F)F)(C(F)(F)F)C(F)(F)F)cc2[nH]1,–,–,63,–,–,–
CC(C)(C)C(=O)N1CCC(O)(CS(=O)(=O)Cc2ccccc2Cl)CC1,–,–,–,–,–,–
O=C(CSCC(=O)N1CCCCC1)OCC(=O)c1c[nH]c2ccccc12,–,–,–,–,–,69.1
CCOC(=O)C(CSCC(=O)c1ccc(Br)cc1)NC(=O)OC(C)(C)C (stereo not drawn),–,–,81.9,–,–,93.4
COC(=O)c1c(C)oc2ccc(NS(=O)(=O)c3cc(OC)ccc3OC)cc12,–,–,–,–,–,–
CCCCNC1C(CC)C(CCC)C(C#N)(C#N)C1(C#N)C#N (stereo not drawn),–,–,–,–,–,–
O=C1CCc2cc(S(=O)(=O)NC(Cc3ccccc3)C(=O)NC3CCCCC3)ccc2N1 (stereo not drawn),–,–,–,–,–,–
CN(Cc1nnc(SCC(=O)NCCc2ccccc2)n1C)S(=O)(=O)c1ccccc1,–,–,–,–,–,–
COc1ccccc1-c1nc(-c2ccc(Br)cc2)no1,–,–,–,–,–,–
O=C(c1ccccc1Oc1ccccc1)N1CCN(c2ccccc2F)CC1,–,–,90.1,–,–,78.8
SMILES,Mac1 fbg enh,CYP2C19 act,CYP2C9 inh,Mac1 fbg inh,CYP2C9 activ,CYP2C19 inh
CCn1c(/N=C/c2ccccc2NS(=O)(=O)c2ccc(C)cc2)nc2ccccc21,–,·,·,–,·,·
CCOc1ccccc1N1CCN(C(=O)c2cc(C)oc2C)CC1,–,–,–,–,–,68
CCn1c(CSc2nc3ccccc3[nH]2)n[nH]c1=S,–,–,–,–,–,56
CCc1ccc(NC(=O)N(CCN(C)C)C(C)c2cccnc2)cc1 (stereo not drawn),–,–,–,–,–,–
O=C(c1ccccc1F)N1CCN(c2ncccn2)CC1,·,–,–,·,–,–
CC(C)(C)Nc1nc(NC(C)(C)C)nc(-n2ccnc2)n1,–,–,63,–,–,–
Cc1nc2c(C)cccn2c1/C(O)=C1\C(=O)C(=O)N(CCN2CCOCC2)C1c1cccs1 (stereo not drawn),·,–,–,·,–,–
Cc1cc(NC(=O)NC2CCCN2S(=O)(=O)c2ccc(Cl)cc2)no1 (stereo not drawn),–,–,60,–,–,80
c1cncc(-c2nc(N3CCOCC3)c3ccccc3n2)c1,–,–,66.0,–,–,–
O=C(CCNc1ccccc1)c1cccc([N+](=O)[O-])c1,–,–,–,–,–,67

# Assay outcomes deposited in PubChem by Sanford-Burnham Center for Chemical Genomics.
